{
  "source": "PubChem BioAssay (Tox21)",
  "note": "Calls of active or inactive are those of the source. Calls follow the shape of the dose curve; as a rule, active = well fitted curve in the direction sought with a large enough effect in the repeat runs; inconclusive = weak or mixed curves; inactive = flat fitted curve, though single readings scatter.",
  "data": [
    {"assay": "qHTS assay to test for compound auto fluorescence at 535 nm (green) in HepG2 cell free culture (AID 720686)", "details": "Cell-free medium, green autofluorescence 485/535 nm; series mostly up to 91.3 µM", "source_text": "U.S. Tox21 Program National Center for Advancing Translational Sciences [NCATS] NIH Chemical Genomics Center [NCGC] U.S. Environmental Protection Agency [EPA] National Institutes of Environmental Health Sciences [NIEHS] National Toxicology Program [NTP] U.S. Food and Drug Administration [FDA] Tox21 Assay Overview: Compound auto fluorescence often interferes with screening of the compound library against various biological targets and signaling pathways. Some of these compounds may have fluorophoric properties. Such properties may interfere with the assay outputs resulting in false positives and/or negatives. To decrease such complications and ensure the compound activities are relevant in terms of biological response, the Tox21 10K compound library was screened for auto fluorescence. From the fluorophores used as reporter signals in our screening assays, the auto fluorescence equivalencies of compounds against three fluorophores have been evaluated: Triamterene, Fluorescein and Rose Bengal sodium for blue, green and red fluorescence, respectively. The fluorescence intensities were measured using Excitation/Emission wavelengths at 405/460nm, 485/535nm and 540/590nm for blue, green and red labels, respectively. This assay includes the green fluorescence data.\nTox21 Assay Protocol Summary: 5 uL of culture medium (MEM containing 10% FBS) per well was dispensed into black wall/clear bottom 1536-well plates using a Multidrop Combi Dispenser (ThermoFisher Scientific, Waltham, MA). After 23 nL compound or DMSO vehicle was transferred into assay plate by a pintool work station (Kalypsys, San Diego, CA), fluorescence intensities in the assay plates were measured by an Envision (PerkinElmer, Shelton, CT) plate reader using three labels for measuring blue, green and red fluorescence at […] 460, 535 and 590nm respectively.", "values": [
      {"compound": "O=C(O)CCl", "outcome": "inactive"},
      {"compound": "CCCCCC[n+]1ccccc1", "outcome": "inactive"},
      {"compound": "O=c1[nH]c(=O)n(Cl)c(=O)n1Cl", "outcome": "inactive"},
      {"compound": "O=[N+]([O-])c1ccccc1O", "outcome": "inactive"},
      {"compound": "CCCCn1cc[n+](C)c1", "outcome": "inactive"},
      {"compound": "CC[n+]1ccccc1", "outcome": "inactive"},
      {"compound": "CCCCCCCCn1cc[n+](C)c1", "outcome": "inactive"},
      {"compound": "CCn1cc[n+](C)c1C", "outcome": "inactive"},
      {"compound": "CN(C)[C@@H]1C(=O)C(C(N)=O)=C(O)[C@@]2(O)C(=O)C3=C(O)c4c(O)cccc4[C@@](C)(O)[C@H]3[C@H](O)[C@@H]12", "outcome": "inactive"},
      {"compound": "O=C(O)COc1ccc(Cl)cc1Cl", "outcome": "inactive"},
      {"compound": "O=C(O)CC(O)(CC(=O)O)C(=O)O", "outcome": "inactive"},
      {"compound": "CCCCCCCCCCCCCC[P+](CCCCCC)(CCCCCC)CCCCCC", "outcome": "inactive"},
      {"compound": "Nc1ccc(-c2ccc(N)cc2)cc1", "outcome": "inactive"},
      {"compound": "COc1ccccc1N", "outcome": "inactive"},
      {"compound": "CC[N+](CC)(CC)CC", "outcome": "inactive"},
      {"compound": "Oc1ccccc1-c1ccccc1", "outcome": "inactive"},
      {"compound": "COCC(=O)N(c1c(C)cccc1C)C(C)C(=O)OC", "note": "(stereo not given)", "outcome": "inactive"},
      {"compound": "O=C(O)C(Cl)(Cl)Cl", "outcome": "inactive"},
      {"compound": "Nc1ccc(Cl)cc1", "outcome": "inactive"},
      {"compound": "OCCOc1ccccc1", "outcome": "inactive"},
      {"compound": "CCCC[N+]1(C)CCCC1", "outcome": "inactive"},
      {"compound": "CCCCCCCCCCn1cc[n+](C)c1", "outcome": "inactive"},
      {"compound": "COP(=O)(OC)C(O)C(Cl)(Cl)Cl", "note": "(stereo not given)", "outcome": "inactive"},
      {"compound": "C1CCC(NC2CCCCC2)CC1", "outcome": "inactive"},
      {"compound": "CCNc1nc(Cl)nc(NCC)n1", "outcome": "inactive"},
      {"compound": "CCCCCCCCCCCCCCCCn1cc[n+](C)c1", "outcome": "inactive"},
      {"compound": "O=C(O)c1nc(Cl)ccc1Cl", "outcome": "inactive"},
      {"compound": "CC[N+]1(C)CCCC1", "outcome": "inactive"},
      {"compound": "Nc1ccc(-c2ccc(N)c(Cl)c2)cc1Cl", "outcome": "inactive"},
      {"compound": "C[C@]12CCC(=O)C=C1CC[C@@H]1[C@@H]2CC[C@]2(C)C(=O)CC[C@@H]12", "outcome": "inactive"},
      {"compound": "CCCC[n+]1ccccc1C", "outcome": "inactive"},
      {"compound": "Cc1cc(-c2ccc(N)c(C)c2)ccc1N", "outcome": "inactive"},
      {"compound": "CCCC[n+]1ccccc1", "outcome": "inactive"},
      {"compound": "CCCCn1cc[n+](C)c1C", "outcome": "inactive"},
      {"compound": "COc1ccc(N)cc1", "outcome": "inactive"},
      {"compound": "C[N+](C)(C)Cc1ccccc1", "outcome": "inactive"},
      {"compound": "O=S(=O)(O)O", "outcome": "inactive"},
      {"compound": "CCCCCCn1cc[n+](C)c1", "outcome": "inactive"},
      {"compound": "CC(=O)O", "outcome": "inactive"},
      {"compound": "CCOP(=S)(OCC)Oc1ccc2c(C)c(Cl)c(=O)oc2c1", "outcome": "inactive"}
    ]}
  ]
}
